Assay results as given in PubChem BioAssay AID1159580 (chemical genetic matrix, 2015).
“And” between values parts separate entries of the source, which are not always exact repeats. Equal entries are not always repeated. About 2,000 (36%) of roughly 5,500 compounds were called active. Inconclusive results (about 18%) are left out. No stated cut-off is given here; in the data, active means normalized growth mostly below about 0.91 (no sharp cut-off); inconclusive means no clear call, values can overlap the other calls; inactive means mostly above about 0.92. This is one part of the list.

Test: chemical genetic growth profiling, strain panel (AID 1159580);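 further: tested at 20 µM; growth read once vehicle control cultures reached saturation at 30 °C; 1 = growth at the plate median or of vehicle wells; lower values mean less growth of the strain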
Conditions: S. cerevisiae deletion strains, growth OD

Measured: normalized growth

CCCCN1CCCCC1C(=O)Nc1c(C)cccc1C (configuration not stated)
inactive: locus YAL013W, strain DEP1, hits give low values 1.02 | locus YAL021C, strain ccr4, hits give low values 0.992 | locus YAL026C, strain drs2, hits give low values 1.01 | locus YAL030W, strain snc1, hits give low values 0.991 | locus YBL061C, strain skt5, hits give low values 0.992 | locus YBR009C, strain hhf1, hits give low values 0.976 | locus YBR021W, strain FUR4, hits give low values 1.01 | locus YBR023C, strain chs3, hits give low values 0.977 | locus YBR171W, strain sec66, hits give low values 0.991 | locus YBR229C, strain ROT2, hits give low values 1.02 | locus YBR231C, strain swc5, hits give low values 0.995 | locus YBR279W, strain paf1, hits give low values 0.994 | locus YCL011C, strain gbp2, hits give low values 0.986 | locus YCL016C, strain dcc1, hits give low values 1 | locus YCL029C, strain bik1, hits give low values 0.986 | locus YCL061C, strain MRC1, hits give low values 0.981 | locus YCL069W, strain vba3, hits give low values 0.99 | locus YCR088W, strain abp1, hits give low values 0.986 | locus YDL005C, strain med2, hits give low values 0.984 | locus YDL035C, strain GPR1, hits give low values 1.03 | locus YDL040C, strain nat1, hits give low values 1 | locus YDL074C, strain BRE1, hits give low values 1.01 | locus YDL101C, strain DUN1, hits give low values 1.01 | locus YDL134C, strain PPH21, hits give low values 1.01 | locus YDL185W, strain tfp1, hits give low values 0.995 | locus YDL192W, strain arf1, hits give low values 1 | locus YDR001C, strain nth1, hits give low values 0.978 | locus YDR069C, strain doa4, hits give low values 0.972 | locus YDR101C, strain arx1, hits give low values 1 | locus YDR137W, strain rgp1, hits give low values 0.965 | locus YDR150W, strain NUM1, hits give low values 1.02 | locus YDR159W, strain sac3, hits give low values 0.984 | locus YDR162C, strain NBP2, hits give low values 1.02 | locus YDR195W, strain ref2 0.967 | locus YDR297W, strain sur2, hits give low values 0.986 | locus YDR318W, strain mcm21, hits give low values 0.995 | locus YDR334W, strain swr1, hits give low values 0.969 | locus YDR335W, strain msn5, hits give low values 0.987 | locus YDR388W, hits give low values 0.986 | locus YDR392W, strain spt3, hits give low values 0.991 | locus YDR502C, strain sam2, hits give low values 1 | locus YEL003W, strain gim4, hits give low values 0.983 | locus YEL037C, strain rad23, hits give low values 0.993 | locus YEL061C, strain CIN8 (second series), hits give low values 0.973 | locus YEL061C, strain CIN8, hits give low values 1.01 | locus YER015W, strain faa2, hits give low values 0.992 | locus YER016W, strain bim1, hits give low values 0.987 | locus YER110C, hits give low values 0.995 | locus YER111C, strain swi4, hits give low values 1.01 | locus YER155C, strain BEM2 (second series), hits give low values 0.997 | locus YER155C, strain BEM2, hits give low values 1 | locus YER167W, strain BCK2, hits give low values 1.03 | locus YFR010W, strain ubp6, hits give low values 0.974 | locus YGL078C, strain dbp3, hits give low values 0.996 | locus YGL086W, strain mad1, hits give low values 1.01 | locus YGL167C, strain pmr1, hits give low values 0.992 | locus YGL173C, strain kem1, hits give low values 1.01 | locus YGL227W, strain vid30, hits give low values 0.973 | locus YGL240W, strain doc1, hits give low values 0.98 | locus YGL248W, strain PDE1, hits give low values 1.02 | locus YGL253W, strain hxk2, hits give low values 0.994 | locus YGR078C, strain PAC10, hits give low values 1.01 | locus YGR135W, strain pre9, hits give low values 0.997 | locus YGR229C, strain SMI1, hits give low values 1.01 | locus YGR252W, strain gcn5, hits give low values 1.06 | locus YHR013C, strain ard1, hits give low values 0.988 | locus YHR027C, strain rpn1, hits give low values 0.99 | locus YHR030C, strain SLT2, hits give low values 1.01 and 0.987 | locus YHR079C, strain IRE1 (second series), hits give low values 0.99 | locus YHR079C, strain IRE1, hits give low values 0.975 | locus YHR094C, strain hxt1, hits give low values 0.997 | locus YHR129C, strain ARP1, hits give low values 1.01 | locus YHR142W, strain chs7, hits give low values 0.999 | locus YHR200W, strain rpn10, hits give low values 0.986 | locus YIL066C, strain RNR3, hits give low values 1.01 | locus YIL073C, strain SPO22, hits give low values 0.989 | locus YIL125W, strain kgd1, hits give low values 0.997 | locus YIR030C, strain dcg1, hits give low values 0.992 | locus YJL092W, strain hpr5, hits give low values 0.969 | locus YJL095W, strain BCK1 (second series), hits give low values 0.995 | locus YJL095W, strain BCK1, hits give low values 1 and 0.971 | locus YJL115W, strain asf1, hits give low values 0.998 | locus YJL129C, strain trk1, hits give low values 0.966 | locus YJL134W, strain LCB3, hits give low values 1.01 | locus YJL154C, strain vps35, hits give low values 0.991 | locus YJL164C, strain tpk1, hits give low values 0.978 | locus YJL166W, strain qcr8, hits give low values 0.994 | locus YJL168C, strain set2, hits give low values 0.99 | locus YJL187C, strain SWE1 (second series), hits give low values 1.01 | locus YJL187C, strain SWE1, hits give low values 0.99 | locus YJR043C, strain POL32, hits give low values 1.01 | locus YJR066W, strain TOR1, hits give low values 0.957
